This is a sample that favours compounds with a hit; in the whole collection about 8.9% have one here.
NPSR antag: qHTS Assay for Antagonists of the Neuropeptide S Receptor: cAMP Signal Transduction | CHO-NPSR cells, cAMP TR-FRET, antagonist mode | AID 1461, 2008 | Potency, µM (series often up to 38.3 µM), actives largely listed as inhibitors | 220,000 tested, 1% active; note: nearly all actives have a fitted effect of over 50% in size
ALDH1A1 block: qHTS Assay for Inhibitors of Aldehyde Dehydrogenase 1 (ALDH1A1) | Aldehyde dehydrogenase 1A1 (Homo sapiens), P00352 | Purified ALDH1A1, NADH fluorescence, propionaldehyde substrate | Potency, µM (top dose mostly 75.3 µM), most hits filed as inhibitors | 220,000 tested, 7.3% active; active = well fitted inhibition curve with a large enough effect, not every such curve was filed as active; inconclusive = small, poorly fitted or top-dose-only effect, or another doubt; inactive = no such curve, though single readings can be large or run the other way
IMPase Li cell: qHTS Assay for Identifying the Cell-Membrane Permeable IMPase Inhibitors: Potentiation with Lithium; CHO-M1 cells, IP1 TR-FRET (IP-One), carbachol + lithium; Potency, µM (top dose mostly 59.4 µM), most hits filed as inhibitors; 210,000 tested, 0.35% active; AID 1457, 2008;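 note: IP1 builds up when IMPase is blocked and the TR-FRET signal falls; nearly all actives have a fitted effect of over 50% in size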
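IP1 accumulation measured by competitive TR-FRET in lysed CHO-M1 cells after 30 min compound exposure at 37C, with a small lithium addition to potentiate weak responses. Hill-equation AC50 from ratio and donor-channel data.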
IMPase inh: qHTS Assay for Identifying the Cell-Membrane Permeable IMPase Inhibitors | Inositol monophosphatase 1 (Rattus norvegicus), P97697 | CHO-M1 cells, IP1 accumulation, HTRF TR-FRET ratio | inhibition (IP1 accumulation), % at 46.1 µM | 120,000 tested, under 10 active | AID 901, 2007; active = well fitted curve in the direction sought with a large enough effect in the signal ratio, not every such curve was filed as active; inconclusive = small, poorly fitted or top-dose-only effect, or a change in a side signal; inactive = no such curve, though single readings can be large or run the other way; the % refers to the signal ratio;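 note: cells stimulated with carbachol in lithium chloride buffer; higher means more IMPase inhibition seen as more IP1 and lower FRET ratio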
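The IP-One HTRF competitive assay in carbachol-stimulated CHO-M1 cells quantifies cellular IP1. Compounds spanned up to 46 uM final, and activity is expressed as AC50 from concentration-response fits of the ratio and donor data.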
HPGD block: qHTS Assay for Inhibitors of HPGD (15-Hydroxyprostaglandin Dehydrogenase) | 15-hydroxyprostaglandin dehydrogenase [NAD(+)] (Homo sapiens), P15428 | purified HPGD, NADH fluorescence kinetic, PGE2 substrate | Potency, µM, hits mostly inhibitors | 150,000 tested, 4.3% active | AID 894, 2007; active = well fitted inhibition curve with a large enough effect, not every such curve was filed as active; inconclusive = small, poorly fitted or top-dose-only effect, or another doubt; inactive = no such curve, though single readings can be large or run the other way
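NADH formation kinetics: reaction with 30 uM PGE2 and 1 mM NAD+ (final), 20 nM enzyme, Tris-HCl pH 8 with Tween 20, after 15 min compound preincubation at room temperature. Fluorescence change, last versus first of five reads.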
12-hLO inh: qHTS Assay for Inhibitors of 12-hLO (12-human lipoxygenase). Polyunsaturated fatty acid lipoxygenase ALOX12 (Homo sapiens), P18054. purified 12-hLO, xylenol orange hydroperoxide absorbance. Potency, µM (series often up to 57.1 µM), hits mostly inhibitors. 150,000 tested, 0.12% active; note: nearly all actives have a fitted effect of over 55% in size
Target sequence (P18054 whole entry, looked up): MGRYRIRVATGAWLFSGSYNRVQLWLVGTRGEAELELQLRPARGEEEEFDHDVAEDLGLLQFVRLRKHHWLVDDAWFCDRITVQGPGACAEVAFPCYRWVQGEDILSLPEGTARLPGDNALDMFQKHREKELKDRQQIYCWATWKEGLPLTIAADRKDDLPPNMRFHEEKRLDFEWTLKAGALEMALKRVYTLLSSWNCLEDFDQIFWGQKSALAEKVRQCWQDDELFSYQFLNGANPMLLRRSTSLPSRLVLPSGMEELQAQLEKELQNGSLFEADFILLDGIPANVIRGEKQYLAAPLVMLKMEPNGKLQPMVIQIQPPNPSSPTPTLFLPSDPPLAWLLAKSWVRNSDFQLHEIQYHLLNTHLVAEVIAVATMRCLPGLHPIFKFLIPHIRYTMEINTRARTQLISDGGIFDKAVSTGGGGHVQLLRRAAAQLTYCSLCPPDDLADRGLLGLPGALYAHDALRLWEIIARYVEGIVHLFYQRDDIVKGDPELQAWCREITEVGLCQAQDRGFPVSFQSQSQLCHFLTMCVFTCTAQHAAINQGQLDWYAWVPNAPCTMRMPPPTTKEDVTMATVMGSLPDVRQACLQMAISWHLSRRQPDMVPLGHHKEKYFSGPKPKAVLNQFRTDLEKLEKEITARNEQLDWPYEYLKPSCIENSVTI
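Hydroperoxide output read as Fe(III)-xylenol orange absorbance, 573-to-405 nm ratio, after 30 min reaction with 40 uM arachidonic acid. Enzyme: 150 nM purified human 12hLO, 15 min compound preincubation; 25 mM Hepes pH 7.0, room temperature.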
Numbers stand for hits; [ ] = dose if it differs, or a comment. Unless noted, calls come from the whole dose curve; as a rule, active = well fitted curve in the direction sought with a large enough effect; inconclusive = small, poorly fitted or top-dose-only effect, or another doubt; inactive = no such curve, though single readings can be large; an effect the other way counts as inactive or inconclusive.

Results for CCC(=O)Nc1ccc(NC(=S)Nc2ccccc2)cc1 ?
NPSR antag: inactive; ALDH1A1 block: inconclusive; IMPase Li cell: inactive; HPGD block: inactive; 12-hLO inh: inactive

How did COC(=O)c1c(CSc2ccc(C)c(C)c2)noc1C(=O)NCc1ccc(OC)cc1 do in these assays?
NPSR antag: inconclusive; ALDH1A1 block: inconclusive; IMPase Li cell: inactive; IMPase inh: inactive; HPGD block: 7.1µM; 12-hLO inh: inactive

How did CC1=NN(c2ccc(C)c(C)c2)C(=O)C1C(c1cccc(O)c1)C1C(=O)N(c2ccc(C)c(C)c2)N=C1C (stereo not drawn) do in these assays?
NPSR antag: inactive; ALDH1A1 block: 0.71µM; IMPase Li cell: inactive; IMPase inh: inactive; HPGD block: 10µM; 12-hLO inh: inactive

How did C/C(=N/Nc1ccc(C(=O)O)cc1)c1ccc(O)c(O)c1O do in these assays?
NPSR antag: inactive; ALDH1A1 block: inconclusive; IMPase Li cell: inactive; HPGD block: 25.1µM; 12-hLO inh: inactive

Results for CC(C)OC(=O)CSc1nnc(-c2ccncc2)n1N ?
NPSR antag: inactive; ALDH1A1 block: inactive; IMPase Li cell: inactive; IMPase inh: inactive; HPGD block: inactive; 12-hLO inh: inactive

How did Cc1cc(SC(C)C(=O)Nc2ncc(Cl)cc2Cl)nc2ccccc12 (stereo not drawn) do in these assays?
NPSR antag: inactive; ALDH1A1 block: inactive; IMPase Li cell: inactive; HPGD block: inactive; 12-hLO inh: inactive

How did N#CC(C#N)=C1C=CC=CN1/C(=C\c1ccccc1)C(=O)c1cccs1 do in these assays?
NPSR antag: inconclusive; ALDH1A1 block: inconclusive; IMPase Li cell: inactive; HPGD block: inconclusive; 12-hLO inh: inactive

How did O=C(OC1CCCCC1=O)c1ccc(S(=O)(=O)Nc2ccccc2)cc1 (stereo not drawn) do in these assays?
NPSR antag: inactive; ALDH1A1 block: inconclusive; IMPase Li cell: inactive

What do the screens show for `CN1CCN(C(=O)c2cc3nc(-c4ccc(Cl)cc4)cc(C(F)(F)F)n3n2)CC1`?
NPSR antag: inactive; ALDH1A1 block: inconclusive; IMPase Li cell: inactive; IMPase inh: inactive; HPGD block: inconclusive; 12-hLO inh: inactive

How did CC1(C)CN=c2s/c(=C\c3ccc(Cl)cc3)c(=O)n2C1 do in these assays?
NPSR antag: inactive; ALDH1A1 block: 2.24µM; IMPase Li cell: inactive

Results for CC(=O)Nc1ccc(OCCC[n+]2ccccc2)cc1 ?
NPSR antag: inactive; ALDH1A1 block: 2.51µM; IMPase Li cell: inactive

Results for NC(=O)c1ccccc1NC(=O)CCc1ccccc1 ?
NPSR antag: inactive; ALDH1A1 block: inactive; IMPase Li cell: inactive; IMPase inh: inactive; HPGD block: inactive; 12-hLO inh: inactive

Results for CC(=O)N1N=C(c2ccco2)CC1c1cccs1 (stereo not drawn) ?
NPSR antag: inactive; ALDH1A1 block: 3.5µM; IMPase Li cell: inactive; IMPase inh: inactive[1.84 µM]; HPGD block: inactive; 12-hLO inh: inactive

Results for Cc1cc(O)c(C(C)C)cc1NS(=O)(=O)c1ccccc1 ?
NPSR antag: inactive; ALDH1A1 block: 14.1µM; IMPase Li cell: inactive; IMPase inh: inactive; HPGD block: inactive; 12-hLO inh: inactive

How did CN1C(=S)N(c2ccccc2)C(=O)/C1=C/c1cccs1 do in these assays?
NPSR antag: inactive; ALDH1A1 block: inactive; IMPase Li cell: inactive; HPGD block: inactive; 12-hLO inh: inactive

What do the screens show for `O=C(NCc1ccco1)C1CCN(C(=O)c2cc3sccc3n2Cc2ccc(Cl)cc2)CC1`?
NPSR antag: inconclusive; ALDH1A1 block: 13µM; IMPase Li cell: inactive; IMPase inh: inactive; HPGD block: inactive; 12-hLO inh: inactive

What do the screens show for `COc1ccccc1Nc1nc(Cl)c(C=O)s1`?
NPSR antag: inactive; ALDH1A1 block: 18µM; IMPase Li cell: inactive

Results for Cc1ccccc1N1CCN(CCCN2C(=O)CC(=C(c3ccccc3)c3ccccc3)C2=O)CC1 ?
NPSR antag: inactive; ALDH1A1 block: 18µM; IMPase Li cell: inactive; IMPase inh: inactive; HPGD block: inconclusive; 12-hLO inh: inactive

What do the screens show for `CCOc1ccc(C(=S)NC2CCCCC2)cc1OC`?
NPSR antag: inactive; ALDH1A1 block: 40µM; IMPase Li cell: inactive; IMPase inh: inactive; HPGD block: 20µM; 12-hLO inh: inactive

What do the screens show for `CCOC(=O)c1sc(N(Cc2ccccc2)C(=O)CSc2nnc(C3CC3)n2N)nc1C`?
NPSR antag: inactive; ALDH1A1 block: inactive; IMPase Li cell: inactive; IMPase inh: inactive; HPGD block: 20µM; 12-hLO inh: inactive

How did COc1ccc2cc(C(c3nnnn3CCc3ccccc3)N3CCC(O)CC3)c(=O)[nH]c2c1 (stereo not drawn) do in these assays?
NPSR antag: inactive; ALDH1A1 block: inconclusive; IMPase Li cell: inactive; IMPase inh: inactive; HPGD block: inactive; 12-hLO inh: inactive

How did CCC(Oc1ccccc1)C(=O)NC1CCSC1=O (stereo not drawn) do in these assays?
NPSR antag: inactive; ALDH1A1 block: 6.3µM; IMPase Li cell: inconclusive

What do the screens show for `CCOc1ccc2nc(SCC(=O)c3ccc(Cl)s3)sc2c1`?
NPSR antag: inactive; ALDH1A1 block: inactive; IMPase Li cell: inactive; IMPase inh: inactive; HPGD block: inconclusive; 12-hLO inh: inactive

How did CCOC(=O)c1c(-c2ccc(OCC)cc2)csc1NC(=O)CCN1C(=O)c2ccccc2C1=O do in these assays?
NPSR antag: inactive; ALDH1A1 block: inactive; IMPase Li cell: inactive; HPGD block: inactive; 12-hLO inh: inactive

How did O=[N+]([O-])c1cc(-c2nnc(Nc3ccccc3)c3ccccc23)ccc1N1CCOCC1 do in these assays?
NPSR antag: inactive; ALDH1A1 block: inconclusive; IMPase Li cell: inactive; IMPase inh: inactive; HPGD block: 14µM; 12-hLO inh: inactive

What do the screens show for `Oc1ccc(Cl)cc1CNc1ccc(Br)cn1`?
NPSR antag: inactive; ALDH1A1 block: inactive; IMPase Li cell: inactive; IMPase inh: inactive; HPGD block: 14µM; 12-hLO inh: inactive

What do the screens show for `Cc1nc(-c2ccccc2)sc1C(=O)NN`?
NPSR antag: inactive; ALDH1A1 block: 4.47µM; IMPase Li cell: inactive

What do the screens show for `COc1ccc(/C=C2\N=C(SC)NC2=O)cc1`?
NPSR antag: inactive; ALDH1A1 block: inactive; IMPase Li cell: inactive; IMPase inh: inactive; HPGD block: 22µM; 12-hLO inh: inactive

How did COC(CSc1ncnc2c1oc1nc3c(cc12)COC(C)(C)C3)OC do in these assays?
NPSR antag: inactive; ALDH1A1 block: 3.2µM

Results for CCOC(=O)N1CCN(C(c2cccc(OC)c2)c2sc3nc(C)nn3c2O)CC1 (stereo not drawn) ?
NPSR antag: inactive; ALDH1A1 block: inactive; IMPase Li cell: inactive; IMPase inh: inactive; HPGD block: inactive; 12-hLO inh: inactive

Results for CC1(C)CC(=O)C(C(C2=C(O)CC(C)(C)CC2=O)c2cccc(O)c2)C(=O)C1 (stereo not drawn) ?
NPSR antag: inactive; ALDH1A1 block: 14µM; IMPase Li cell: inactive; IMPase inh: inactive; HPGD block: inactive; 12-hLO inh: inactive
